Results: PubChem BioAssay (Tox21)
Values joined by “and” are separate entries in the source; they are usually repeats but may differ in a detail not shown here. Equal values may be shown once. Inconclusive results are not listed. Where a call stands in place of a potency, no number is given. Active and inactive are the calls of the source. The call rests on the fitted dose curve; in most records, active means well fitted curve in the direction sought with a large enough effect in the repeat runs; inconclusive means weak or mixed curves; inactive means no such curve, though single readings can be large; an effect the other way counts as inactive or inconclusive.

Experiment: qHTS assay to identify small molecule HDAC inhibitors (AID 1259364); further: potency means the concentration at half of the fitted maximal effect;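 further: wild-type HCT-116 cells with endogenous class I/II HDAC activity; nearly all actives have a fitted effect of over 45% in size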
Settings: HCT-116 HDAC-Glo I/II luminescence, 2 h; series mostly up to 92.4 µM
Summary of the method: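 Relative class I and II HDAC activity is taken from the luminogenic signal in HCT-116 cells, with compound exposure 2 hr and reagent development 30 min at room temperature.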

SMILES | Potency
O=[N+]([O-])c1cc(C(F)(F)F)ccc1Cl | inactive
COCN(COC)c1nc(N(COC)COC)nc(N(COC)COC)n1 | inactive
CCCCCCCC(=O)O | inactive
CC(O)CNCC(C)O (stereo unspecified) | inactive
C=CC(=O)NCOCCCC | inactive
CN=C(NC#N)NCCSCc1nc[nH]c1C | inactive
CCCN(CCC)C(=O)SCC | inactive
CC/C=C(\C(=O)N[C@@H]1C(=O)N2C(C(=O)OCOC(=O)C(C)(C)C)=C(COC(N)=O)CS[C@H]12)c1csc(N)n1 | inactive
N[C@@H](Cc1cc(I)c(Oc2ccc(O)c(I)c2)c(I)c1)C(=O)O | inactive
Cc1ccncc1 | inactive
CCCCCCCCO | inactive
Cc1nnc(NS(=O)(=O)c2ccc(N)cc2)s1 | inactive
NC(=O)NC(N)=O | inactive
Nc1nc(N)c2nc(-c3ccccc3)c(N)nc2n1 | inactive
CCCCCCCCCCCCCC(=O)O | inactive
CCc1cccc(CC)c1N | inactive
Cc1ccccc1Cl | inactive
Cc1cc(C)cc(O)c1 | inactive
CC(C=O)Cc1ccc(C(C)(C)C)cc1 (stereo unspecified) | inactive

SMILES | Potency
CCOC(=O)c1ccc(O)cc1 | inactive
Nc1cccc(C(F)(F)F)c1 | inactive
CCCCC(CC)COC(=O)c1ccc(C(=O)OCC(CC)CCCC)cc1 (stereo unspecified) | inactive
CCCOCC(C)O (stereo unspecified) | inactive
CCCCC(=O)O | inactive
CC(=O)Nc1ccc(CC(=O)O)cc1 | inactive
CC(C)(CO)CO | inactive
OB(O)O | inactive
OCC(O)CS (stereo unspecified) | inactive
OC[C@H]1O[C@@H](Oc2ccc(O)cc2)[C@H](O)[C@@H](O)[C@@H]1O | inactive
COc1c2ccoc2cc2oc(=O)ccc12 | inactive
CO[Si](CCCNCCN)(OC)OC | inactive
Nc1cccc(N)n1 | inactive
CC(C)=CCC/C(C)=C/C=O | inactive
CCCCCCC(=O)O | inactive
CCCCCCCCCCCC(=O)N(C)CC(=O)O | inactive
O=[N+]([O-])c1ccccc1C(F)(F)F | inactive
O=c1c(O)c(-c2ccc(O)c(O)c2)oc2cc(O)cc(O)c12 | 27.3 µM (active) and 24.5 µM (active) and 11.9 µM (active)
Cc1ccc(C(C)C)cc1 | inactive

Experiment: qHTS assay to identify small molecule HDAC inhibitors - cell viability counter screen (AID 1259365); further: nearly all actives have a fitted effect of over 50% in size
Settings: HCT-116 viability, CellTiter-Glo ATP luminescence, 2 h; series mostly up to 92.4 µM
Summary of the method: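 Wild-type HCT-116 cells, 1,500/well, cultured overnight, then compound-treated 2 h at 37 C. Viability measured as ATP luminescence with CellTiter-Glo after 30 min at room temperature.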

SMILES | Potency
O=[N+]([O-])c1cc(C(F)(F)F)ccc1Cl | inactive
COCN(COC)c1nc(N(COC)COC)nc(N(COC)COC)n1 | inactive
CCCCCCCC(=O)O | inactive
CC(O)CNCC(C)O (stereo unspecified) | inactive
C=CC(=O)NCOCCCC | inactive
CN=C(NC#N)NCCSCc1nc[nH]c1C | inactive
CCCN(CCC)C(=O)SCC | inactive
CC/C=C(\C(=O)N[C@@H]1C(=O)N2C(C(=O)OCOC(=O)C(C)(C)C)=C(COC(N)=O)CS[C@H]12)c1csc(N)n1 | inactive
N[C@@H](Cc1cc(I)c(Oc2ccc(O)c(I)c2)c(I)c1)C(=O)O | inactive
Cc1ccncc1 | inactive
CCCCCCCCO | inactive
Cc1nnc(NS(=O)(=O)c2ccc(N)cc2)s1 | inactive
NC(=O)NC(N)=O | inactive
Nc1nc(N)c2nc(-c3ccccc3)c(N)nc2n1 | inactive
CCCCCCCCCCCCCC(=O)O | inactive
CCc1cccc(CC)c1N | inactive
Cc1ccccc1Cl | inactive
Cc1cc(C)cc(O)c1 | inactive
CC(C=O)Cc1ccc(C(C)(C)C)cc1 (stereo unspecified) | inactive

SMILES | Potency
CCOC(=O)c1ccc(O)cc1 | inactive
Nc1cccc(C(F)(F)F)c1 | inactive
CCCCC(CC)COC(=O)c1ccc(C(=O)OCC(CC)CCCC)cc1 (stereo unspecified) | inactive
CCCOCC(C)O (stereo unspecified) | inactive
CCCCC(=O)O | inactive
CC(=O)Nc1ccc(CC(=O)O)cc1 | inactive
CC(C)(CO)CO | inactive
OB(O)O | inactive
OCC(O)CS (stereo unspecified) | inactive
OC[C@H]1O[C@@H](Oc2ccc(O)cc2)[C@H](O)[C@@H](O)[C@@H]1O | inactive
COc1c2ccoc2cc2oc(=O)ccc12 | inactive
CO[Si](CCCNCCN)(OC)OC | inactive
Nc1cccc(N)n1 | inactive
CC(C)=CCC/C(C)=C/C=O | inactive
CCCCCCC(=O)O | inactive
CCCCCCCCCCCC(=O)N(C)CC(=O)O | inactive
O=[N+]([O-])c1ccccc1C(F)(F)F | inactive
O=c1c(O)c(-c2ccc(O)c(O)c2)oc2cc(O)cc(O)c12 | inactive
Cc1ccc(C(C)C)cc1 | inactive
